Giardia killer: kills Giardia lamblia; hit rate 0.15% among 340,000; activity change, % at 7.66 µM, hits read low; Giardia lamblia trophozoite viability; in the data active means activity change below about -80%; inconclusive means between about -30% and that limit;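 further: parasites exposed to compound for two days anaerobically before the ATP read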
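Media and compound were dispensed first, then trophozoites at 100 cells/well; plates sat 48 hrs at 37 deg C without oxygen before ATP luminescence reagent was added and read after 15-30 min at room temperature.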
IL-1B inflam inh: inhibitors of inflammasome signaling (IL-1 beta secretion) | THP-1 LPS/ATP IL-1B secretion, AlphaLISA, 16 h; active compounds read low | hit rate 4.7% among 360,000 | activity change, % at 57.5 µM; in the data active means activity change below about -50%; inconclusive means mostly about -30% to -49%
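THP-1 cells pretreated 1 hr with compounds (up to 57.5 uM final), then stimulated with LPS (250 ng/mL final) plus ATP (1.25 mM final); secreted IL-1B measured by AlphaLISA after 16 hr, decreased signal indicating inhibition.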
TDP1 cell CPT: growth inhibition of DT40 Tdp1-/-;hTDP1 cells with camptothecin (screen for TDP1 inhibitors); chicken DT40 Tdp1-/-;hTDP1 cells + 20 nM CPT, ATP luminescence, 48 h; Potency, µM (top dose mostly 46.2 µM), for the others: at the highest dose activity change, negative = growth inhibition, usual class: inhibitors; hit rate 12% among 420,000; AID 686979; further: potency means the concentration at half of the fitted maximal effect; nearly all actives have a fitted effect of over 55% in size
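Chicken DT40 Tdp1-/- cells complemented with human TDP1, 400 cells/well, exposed to compounds plus 20 nM camptothecin for at least 48 h at 37 C; viability read as ATP content by CellTiter-Glo luminescence.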
TDP1 cell noCPT: qHTS for Inhibitors of human tyrosyl-DNA phosphodiesterase 1 (TDP1): qHTS in cells in absence of CPT | DT40 Tdp1-/- hTDP1 cells, no CPT, ATP luminescence, 48 h | Potency, µM (highest dose often 46.2 µM), for the others: at the highest dose activity change, negative = growth inhibition, usual class: inhibitors | hit rate 15% among 420,000; further: potency means the concentration at half of the fitted maximal effect; nearly all actives have a fitted effect of over 55% in size
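Seeded 400 DT40-hTDP1 cells/well (vehicle DMSO, no 20 nM CPT); pinned compounds; ≥48 hr at 37 °C; CellTiter-Glo luminescence as viability measure.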
ELG1 DNA repair: inhibitors of ELG1-dependent DNA repair in HEK293T cells | Potency, µM (highest dose often 46.1 µM), for the others: at the highest dose activity change, negative = inhibition, actives largely listed as inhibitors | hit rate 2.3% among 330,000 | HEK293T ELG1-luciferase reporter, luminescence, 16 h; DNA damage induced by 5-fluorouridine; further: potency means the concentration at half of the fitted maximal effect; nearly all actives have a fitted effect of over 55% in size
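Cells (2,000 per well) received 5-fluorouridine plus test compound or DMSO and were incubated 16 hr at 37 °C, 5% CO2. Luciferase activity was read by luminescence 30 min after ONE-Glo addition; signal suppression marked inhibition of damage-induced ELG1 function.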
TDP1 block: blocks human tyrosyl-DNA phosphodiesterase 1. recombinant TDP1, AlphaScreen DNA substrate cleavage. hit rate 0.28% among 350,000. Q9NUW8. Potency, µM (top dose mostly 130 µM), for inactives: at the top dose activity change, negative = inhibition, usual class: inhibitors. AID 485290; further: potency means the concentration at half of the fitted maximal effect; nearly all actives have a fitted effect of over 40% in size
Target sequence (Q9NUW8 whole entry, looked up): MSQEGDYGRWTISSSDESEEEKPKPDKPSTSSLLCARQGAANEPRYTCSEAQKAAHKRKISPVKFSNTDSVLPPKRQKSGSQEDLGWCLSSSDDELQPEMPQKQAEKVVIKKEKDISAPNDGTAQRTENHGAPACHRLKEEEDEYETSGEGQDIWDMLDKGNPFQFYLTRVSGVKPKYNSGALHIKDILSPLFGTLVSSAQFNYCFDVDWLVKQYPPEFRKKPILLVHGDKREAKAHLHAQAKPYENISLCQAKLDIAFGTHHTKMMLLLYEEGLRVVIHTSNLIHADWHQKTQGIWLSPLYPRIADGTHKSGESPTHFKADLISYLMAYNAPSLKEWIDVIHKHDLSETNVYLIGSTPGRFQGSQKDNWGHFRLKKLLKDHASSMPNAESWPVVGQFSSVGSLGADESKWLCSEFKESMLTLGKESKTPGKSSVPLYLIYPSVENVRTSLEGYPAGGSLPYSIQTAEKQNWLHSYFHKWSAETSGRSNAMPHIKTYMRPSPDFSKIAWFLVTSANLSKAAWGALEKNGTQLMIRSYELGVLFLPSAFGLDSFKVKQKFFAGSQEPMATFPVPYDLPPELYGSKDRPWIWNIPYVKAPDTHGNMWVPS
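Tdp1 1 nM final; 15 min RT w/ cpd; substrate 15 nM, 5 min; beads 10 ug/ml, 10 min; AlphaScreen read. Neg ctrl: no enzyme.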
* hit, by the source's call; ? = inconclusive; / = not tested or not shown; [ ] = dose if it differs, or a comment. Rows were chosen to be rich in hits. Some 19% of all compounds tested hit in one or more screens of this group. Unless noted, the call rests on the fitted dose curve; in most records, active means well fitted curve in the direction sought with a large enough effect; inconclusive means small, poorly fitted or top-dose-only effect, or another doubt; inactive means no such curve, though single readings can be large; an effect the other way counts as inactive or inconclusive. On the % scale 0 is the no-effect control and ±100 the full control effect.

SMILES	Giardia killer	IL-1B inflam inh	TDP1 cell CPT	TDP1 cell noCPT	ELG1 DNA repair	TDP1 block
CCCCCC(=O)Nc1cccc(C2=NOC3(C2)C[C@H](C(N)=O)N(C(=O)c2ccccc2C(=O)c2ccccc2)C3)c1 (stereo partly drawn)	-0.2	0.0	?	?	-23.0%	5.9%
COc1ccc(-c2cc(CNc3nc4cc(-c5ccccc5C)sc4c(=O)n3C)on2)cc1	/	-23.9	16.4µM*	20.6µM*	/	/
CCc1cc2c3c(c1)C1(C(=O)N3C(C)(C)C=C2C)C(C#N)=C(N)Oc2[nH]c(=O)[nH]c(=O)c21 (stereo not drawn)	5.4	25.0	3.26µM*	3.26µM*	?	5.4%
CC(=O)/C(=C/c1ccccc1)C(=O)Nc1ccccc1C	-5.3	-104.3*	?	4.61µM*	19.3%	3.1%
COc1cc2cc(C(=O)N/N=C/c3ccccc3Cl)[nH]c2cc1OC	-11.7	-57.8*	?	23.1µM*	?	/
COc1ccc(-c2cn[nH]c2-c2ccc(OCc3ccccc3)cc2O)cc1	-0.4	-99.3*	?	?	20.6µM*	/
COc1ccc(CC(=O)Nc2nc(C(C)(C)C)cs2)cc1	-23.6	-108.0*	-18.6%	-29.4%	-6.2%	5.9%
COC(=O)c1ccc(C(NC(=O)OCc2ccccc2)/C(F)=C/[C@@H](C)C(=O)NCc2ccc(-c3ccccc3)cc2)cc1 (stereo partly drawn)	-26.6	-2.5	16.4µM*	?	24.8%	2.6%
CC(=O)Nc1ccc(Nc2nc(-c3c(C)nc4ccccn34)cs2)cc1	11.7	?	1.03µM*	0.82µM*	/	/
Cc1ccc(CN(Cc2ccco2)C(=O)COc2ccccc2C)cc1	/	/	20.6µM*	16.4µM*	/	-1.2%
Cc1ccc(NC(=O)CS(=O)CC(=O)Nc2ccc(N3CCOCC3)cc2)cc1Cl (stereo not drawn)	4.3	-6.8	20.6µM*	29.1µM*	?	0.0%
O=C(CSc1nc2ccccc2c(=O)n1CC1CCCO1)NCc1ccccc1 (stereo not drawn)	5.9	27.9	-23.8%	-28.0%	3.6%	7.4%[0.0935 µM]
Cc1cc(Cl)ccc1C(=O)C1CCCN(C(=O)CN2CCOC2=O)C1 (stereo not drawn)	-0.9	0.0	-15.1%	-10.7%	7.5%	4.0%
N#CC(C#N)=Cc1cccn1-c1ccc(C(=O)O)cc1	-19.7	-9.0	5.0%	15.7%	5.7%	3.16µM*
CCOC(=O)c1cc2c(ccn2-c2ccc(F)cc2)n1CC(=O)N1CCN(C(=O)c2ccco2)CC1	-2.8	0.0	?	11.6µM*	?	-6.7%
CC(NC(=O)c1cc(-c2ccc(Cl)cc2)on1)c1ccccc1 (stereo not drawn)	/	/	?	?	/	0.0%
CC(C)c1onc(C(=O)Nc2ccc3c(c2)OCO3)c1[N+](=O)[O-]	-20.6	-21.0	?	18.4µM*	29.3%	/
COc1ccc(NC(=O)CN(C)C(=O)c2oc3ccccc3c2C)cc1	17.7	13.9	-2.7%	-9.9%	-6.5%	5.8%
CCN(CC)CCN1CCN(c2cncc(-c3cccc(N)c3)n2)CC1	/	19.8	-17.9%	-25.7%	/	/
Cc1ccc(S(=O)(=O)N2C[C@@H]3[C@H]4CC[C@H](C4)[C@@H]3[C@@H](C)[C@H]2c2ccn(Cc3ccccc3)c2)cc1	41.2	?	29.1µM*	-74.8%	1.6%	1.3%[56.1 µM]
CCc1nc2c(OCc3ccc(C#N)cc3)cccn2c1N(C)C(=O)c1ccc(C)cc1	/	-20.1	18.4µM*	18.4µM*	/	/
CC1Cc2ccccc2N1C(=O)CN1C(=O)NC(C)(CCc2ccccc2)C1=O (stereo not drawn)	19.2	-16.1	14.9%	-16.1%	5.7%	2.5%
CC(=O)N1c2c(cc(Br)cc2S(=O)(=O)N2CCN(c3ccccc3F)CC2)CC1C (stereo not drawn)	-6.9	-8.6	-24.7%	?	?	-2.6%
CC(C)(C)C(=O)C1C(=O)c2ccccc2C1=O	/	/	/	/	/	14.4%
c1ccc(-c2csc(N3CCCCCC3)n2)cc1	11.3	-0.9	-23.0%	?	?	3.1%
SMILES	Giardia killer	IL-1B inflam inh	TDP1 cell CPT	TDP1 cell noCPT	ELG1 DNA repair	TDP1 block
COC1CCCN(C(=O)c2ccc(OC3CCN(S(=O)(=O)N(C)C)CC3)cc2)C1 (stereo not drawn)	-0.9	2.2	-25.1%	?	?	2.3%
CCCC1=Nc2cc(C(=O)NC(C)c3ccccc3)ccc2Sc2ccc(C)cc21 (stereo not drawn)	/	/	?	?	/	7.5%
O=C(/C=C/c1ccc2c(c1)OCO2)NCCS(=O)(=O)N1CCN(c2ccccc2)CC1	/	-15.0	-29.4%	?	/	/
CC(C)COc1cccc(-c2cc(C(=O)Nc3ccon3)c3ccccc3n2)c1	11.5	-22.1	16.4µM*	10.3µM*	?	3.6%
O=C(NCC1CCCO1)c1ccc2c(=O)n(CC3CCCO3)c(SCC(=O)N3CCCC3)nc2c1 (stereo not drawn)	9.7	15.6	-6.8%	0.231µM*	7.8%	6.9%
Cn1c(=O)c2c(nc(N3CCOCC3)n2CCSc2ncccn2)n(C)c1=O	6.4	9.2	20.6µM*	23.1µM*	0.3%	1.1%
C[C@H](CO)N1C[C@H](C)[C@@H](CN(C)C(=O)Nc2ccc3c(c2)OCO3)Oc2c(NC(=O)Cc3ccccc3)cccc2C1=O	-26.0	4.2	-13.5%	-2.8%	-4.5%	-0.2%
Cc1ccc(S(=O)(=O)NC(C)(C)CN2CCc3ccccc3C2)cc1	-14.7	38.5	?	?	0.0%	2.8%
CCOc1ccc(CCNC(=O)c2ccc(C)c(S(=O)(=O)N3CCOCC3)c2)cc1OCC	?	29.9	?	?	/	/
COc1ccc(NC(=O)N2CCCC3(CCN(S(=O)(=O)c4ccccc4)CC3)C2)cc1	/	/	14.4%	-26.8%	/	/
Cc1cc(C)cc(Nc2cc(=O)n(C3CCCCC3)c(=O)[nH]2)c1	19.1	22.2	?	18.4µM*	?	3.9%
CCCS(=O)(=O)NC(=O)C1(C)CCN(C(=O)c2cccnc2Oc2ccccc2)C1 (stereo not drawn)	/	34.9	-4.5%	-4.6%	/	/
Cn1cnnc1Sc1ccc(C(=O)OCC(=O)NCC(F)(F)F)cc1[N+](=O)[O-]	-16.8	-15.1	-1.2%	4.5%	-9.2%	-3.5%
CCCc1[nH]nc2c1C(c1ccc(O)c(OC)c1)C(C#N)=C(N)O2 (stereo not drawn)	-4.1	-66.9*	-16.0%	-24.7%	9.8%	4.8%
Cc1ccc(N=C2NC(=O)/C(=C/c3cccnc3)S2)cc1C	2.8	0.0	-15.8%	-20.6%	6.3%	0.0%
Cc1ccc(C)c(S(=O)(=O)N2CCN(CC(=O)NC(C)c3ccccc3)CC2)c1 (stereo not drawn)	-0.9	-15.1	-2.1%	-16.5%	-29.6%	0.5%
Cc1cccc(N2C(=O)CS(=O)(=O)C23C(=O)N(Cc2c(F)cccc2Cl)c2ccccc23)c1 (stereo not drawn)	/	/	20.6µM*	23.1µM*	/	0.0%
CCN1CCN(C(c2cccc(OC)c2)c2c(O)cc(C)n(Cc3ccco3)c2=O)CC1 (stereo not drawn)	/	/	-1.3%	0.4%	/	2.7%
CCC(=O)c1cc(Br)ccc1OCC(=O)N1CCN(S(=O)(=O)c2ccccc2)CC1	14.1	-57.8*	?	23.1µM*	/	/
COc1ccccc1NS(=O)(=O)c1cc(NC(=O)Cc2n[nH]c(=O)c3ccccc23)ccc1Cl	-2.1	?	?	?	23.1µM*	4.1%
